Drawing on PubChem BioAssay (NCATS), this text covers Potency for 30 molecules.

Records with an inconclusive call do not appear. Calls of active or inactive are those of the source. Unless noted, the call rests on the fitted dose curve; in most records, active means well fitted curve in the direction sought with a large enough effect; inconclusive means small, poorly fitted or top-dose-only effect, or another doubt; inactive means no such curve, though single readings can be large; an effect the other way counts as inactive or inconclusive.

In assay [1] the target is Aldehyde dehydrogenase, mitochondrial (Homo sapiens) (UniProt P05091). Description: qHTS for Inhibitors of the Aldehyde Dehydrogenase Family (ALDH2) Confirmatory screens (AID 2061303; active means well fitted inhibition curve with a large enough effect; title and protocol of this record describe different tests; further: nearly all actives have a fitted effect of over 45% in size; further: potency means the concentration at half of the fitted maximal effect).
For assay [2] the target is unchanged. Description: qHTS for Inhibitors of the Aldehyde Dehydrogenase Family (ALDH2) Primary screen (AID 2061308). Further: nearly all actives have a fitted effect of over 55% in size.
For assay [3], the target named is Aldehyde dehydrogenase 1A1 (Homo sapiens) (UniProt P00352). Nature of the assay: qHTS for Inhibitors of the Aldehyde Dehydrogenase Family (ALDH1A1) Confirmatory screens (AID 2061316). Further: nearly all actives have a fitted effect of over 65% in size. Further: potency means the concentration at half of the fitted maximal effect.
For assay [4], the target named is Retinaldehyde dehydrogenase 3 (Homo sapiens) (UniProt P47895). Description: qHTS for Inhibitors of the Aldehyde Dehydrogenase Family (ALDH1A3) Confirmatory screens (AID 2061311). Further: nearly all actives have a fitted effect of over 60% in size. Further: potency means the concentration at half of the fitted maximal effect.
Assay [5] deals with Retinal dehydrogenase 2 (Homo sapiens) (UniProt O94788). Description: qHTS for Inhibitors of the Aldehyde Dehydrogenase Family (ALDH1A2) Confirmation screens (AID 2061314). Further: nearly all actives have a fitted effect of over 65% in size. Further: potency means the concentration at half of the fitted maximal effect.
In assay [6] the target is Retinaldehyde dehydrogenase 3 (Homo sapiens) (UniProt P47895). Description: qHTS for Inhibitors of the Aldehyde Dehydrogenase Family (ALDH1A3) Primary screen (AID 2061315).
Assay [7] has the same target. Nature of the assay: qHTS for Inhibitors of the Aldehyde Dehydrogenase Family (ALDH1A3) Validation screen (AID 2061312). Further: potency means the concentration at half of the fitted maximal effect; nearly all actives have a fitted effect of over 45% in size.

Take `NCCCNc1ncnc2ccc(-c3ccc4c(c3)OCO4)cc12`: the Potency result in assay [1] and in assay [2] was “inactive” throughout. In assay [3], the Potency is 11.3 µM (active).

Regarding `CCOC(=O)c1ccc(N2CCN(c3cccc(Cl)c3)CC2)c(NC(=O)Nc2ccc(Cl)cc2)c1`, the Potency entry in assay [1], in assay [4], in assay [5] and in assay [3] was “inactive” throughout.

With `O=C(NCc1ccc(F)cc1)c1ccc2nnc(-c3cccc(C(F)(F)F)c3)n2c1`, the Potency entry in assay [1], in assay [4], in assay [5] and in assay [3] was “inactive” throughout.

`COc1ccccc1Nc1cc2ccccc2c(=O)[nH]1`: the Potency entry in assay [1] and in assay [5] was “inactive” each time. The Potency in assay [4] was 0.318 µM (active).

For the molecule `CCOc1ccc(NC(=O)N2CCN(c3ccc(Cl)c(Cl)c3)CC2)cc1`, the Potency result in assay [1], in assay [4], in assay [5] and in assay [3] was “inactive” throughout.

As to `CC(=O)Nc1sc2c(c1-c1nc3ccccc3s1)CN(C1COC1)C2`, the Potency in assay [1] was 12.7 µM (active); in assay [4], 8.96 µM (active); in assay [5], 8.96 µM (active); in assay [3], 2.52 µM (active). In assay [6], the Potency entry was “inactive”.

On to `COc1ccc(N2CCN(C(=S)Nc3cc(C)ccn3)CC2)cc1`, for which the Potency in assay [1] is 10.1 µM (active); in assay [4], 22.5 µM (active); in assay [5] it was 12.7 µM (active); in assay [3], 3.18 µM (active).

On to `O=S(=O)(Nc1ccc(O)c(NS(=O)(=O)c2ccccc2)c1)c1ccccc1`, for which the Potency entry in assay [1], in assay [2] and in assay [6] was “inactive” throughout. For the same molecule, in assay [3], the Potency is 2.83 µM (active).

For the molecule `CCN(CC)c1nc2ccccc2nc1C(=O)Nc1ccc(C(C)=O)cc1`, the Potency result in assay [1], in assay [4], in assay [5] and in assay [3] was “inactive” throughout.

Take `Cc1cc(C)nc(NC(=C(C#N)C#N)N2CCN(c3cccc(C(F)(F)F)c3)CC2)c1`: the Potency in assay [1] is 14.2 µM (active). For the same molecule, the Potency result in assay [2] and in assay [6] was “inactive” each time.

With `COc1ccc(CN(Cc2ccccc2)C(=O)c2ccccc2N)cc1COc1ccc(NC(C)=O)cc1`, the Potency result in assay [1], in assay [2] and in assay [6] was “inactive” throughout.

As to `Cn1nnnc1Sc1ncnc2scc(-c3ccc([N+](=O)[O-])cc3)c12`, the Potency entry in assay [1], in assay [2] and in assay [6] was “inactive” throughout.

Turning to `O=C(Nc1cccc(C(F)(F)F)c1)c1cc(-c2ccc(Cl)cc2)on1`, the Potency entry in assay [1], in assay [4] and in assay [5] was “inactive” throughout.

`COc1ccc(NC(c2nnc(-c3ccccc3)o2)c2ccccc2F)cc1Cl` (stereo not drawn): the Potency result in assay [1], in assay [4], in assay [5] and in assay [3] was “inactive” each time.

`CCOC(=O)Cn1c(=O)oc2cc(S(=O)(=O)N3CCN(c4ccc(C(C)=O)cc4)CC3)ccc21`: the Potency in assay [1] was 7.08 µM (active); in assay [4], 0.355 µM (active). Besides, in assay [5], the Potency result is “inactive”.

Turning to `Cc1cccc(-c2ccc(C=O)cc2)c1`, the Potency in assay [1] was 12.6 µM (active); in assay [4], 0.047 µM (active); in assay [5] it was 39.8 µM (active); in assay [3], 9.37 µM (active).

For the molecule `CC1(C)CCC(C)(C)c2cc3c(cc21)Sc1ccccc1N=C3c1ccc(C(=O)O)cc1`, the Potency result in assay [1], in assay [4], in assay [5] and in assay [6] was “inactive” each time. In addition, the Potency in assay [7] is 6.31 µM (active).

For `O=C(CN1CCCN(S(=O)(=O)c2ccc(Br)cc2)CC1)Nc1cccc(C(F)(F)F)c1`, the Potency was 1.15 µM (active) in assay [1], 6.47 µM (active) in assay [4], 25.1 µM (active) in assay [5] and 1.45 µM (active) in assay [3].

For the molecule `Cc1nc(CNc2ncnc3ccc(-c4ccoc4C)cc23)cs1`, the Potency entry in assay [1], in assay [2] and in assay [6] was “inactive” in each case.

Regarding `O=C(Nc1ccc2c(c1)OCO2)Nc1nnc(-c2ccncc2)s1`, the Potency result in assay [1], in assay [2], in assay [6] and in assay [3] was “inactive” each time.

Consider `COc1cccc(N2CCN(c3nc(C(=O)NCc4cccc(C)c4)cs3)CC2)c1`, for which the Potency entry in assay [1], in assay [4] and in assay [5] was “inactive” each time.

`Cc1ccc(NC(=O)c2cc(-c3ccc(Br)s3)nc3ccccc23)cc1F`: the Potency result in assay [1], in assay [4], in assay [5] and in assay [3] was “inactive” throughout.

With `Cc1ccc(NC(=O)N2CCN(c3ccc(Cl)c(Cl)c3)CC2)cc1`, the Potency entry in assay [1], in assay [4], in assay [5] and in assay [3] was “inactive” throughout.

Take `CCOc1ccc(CCNC(=O)c2ccc(N3N=C(C)CC3=O)cc2)cc1OCC`: the Potency was 1.26 µM (active) in assay [1], 0.1 µM (active) in assay [4], 0.896 µM (active) in assay [5] and 0.896 µM (active) in assay [3]. Besides, in assay [6], the Potency entry was “inactive”.

In the case of `Cc1ccc(-n2nc(C)c3c(C(=O)Nc4ccc(Br)c(C)c4)cc(C)nc32)cc1`, the Potency result in assay [1], in assay [4] and in assay [5] was “inactive” each time.

Consider `CN(c1ccccc1)c1ccc(CNc2nn3c(=O)c4ccccc4nc3s2)cc1`, for which the results for the Potency in assay [1], in assay [4] and in assay [3] were 11.2 µM (active), 12.6 µM (active) and 8.96 µM (active), respectively. Besides, the Potency result in assay [5] and in assay [6] was “inactive” throughout.

As to `COc1ccc(Cn2c(=O)[nH]c3cc(C(=O)N4CCN(c5ccccc5)CC4)ccc3c2=O)cc1`, the Potency entry in assay [1], in assay [4], in assay [5] and in assay [3] was “inactive” each time.

Regarding `O=C(Nc1ccc(N2CCOCC2)c(F)c1)Nc1nnc(-c2ccncc2)s1`, the Potency entry in assay [1], in assay [2] and in assay [6] was “inactive” in each case.

As to `CC(C)Sc1ncc(Cl)c(C(=O)Nc2nc3ccc(S(C)(=O)=O)cc3s2)n1`, the Potency entry in assay [1], in assay [4], in assay [5] and in assay [3] was “inactive” throughout.

As for `CCn1cc2nc(SCc3ccc(F)cc3)n(CCc3ccccc3)c(=O)c2n1`, the results for the Potency in assay [1], in assay [4] and in assay [5] were 14.1 µM (active), 0.562 µM (active) and 7.94 µM (active), respectively. Also, the Potency result in assay [3] was “inactive”.
